Results on 40 compounds are retold here after PubChem BioAssay (NCI).

About 83,000 compounds went through this panel and 20% of them were active in at least one assay; those are over-represented in the sample as a whole.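 Interpretation: 100, growth as untreated; towards 0, rising growth inhibition; 0, no net growth; 0 to -100, cell death. Compounds scoring below 10 were considered active.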 A number with no mark means an inactive call. Activity calls are given as the source filed them.

In this experiment the test system is IGROV1 ovarian. Nature of the experiment: NCI-60 one-dose screen, 48 h (100 = growth as untreated, 0 = no growth, -100 = all killed). The conditions noted are these: 10 µM. The protocol: Growth inhibition of the IGROV1 human tumor cell line is measured as a screen for anti-cancer activity. Cells are grown in 96 well plates and exposed to the test compound for 48 hours. Compounds are tested at a single concentration, which is 10^-5 M for most compounds. The reported endpoint is percent growth (GI% or GIPRCNT), where numbers from 0 - 100% represent growth inhibition, and numbers from -100% - 0 represent cell death. For example, a value of 40 represents 60% growth inhibition. A value of 0 means no net growth occurred over the course of the experiment. A value of -40 indicates 40% of cells at the beginning of the experiment died by the end of the experiment. A value of -100 means all cells are dead at the end of the experiment.
NCI-60 Human Tumor Cell Lines Screen was performed using the standard one-dose NCI protocol, which is described in more detail at https://dtp.cancer.gov/discovery_development/nci-60/default.htm.
Compounds with GIPRCNT values below 10 were considered active. Activity score was based on GIPRCNT using the following formula: […]
Score is 0 for GIPRCNT values of 100 or above, 50 for GIPRCNT values of 0, and 100 for GIPRCNT values of -100.
Regarding `O=c1c2ccccc2nc(COc2ccccc2)n1/N=C/c1ccc(F)cc1`, the growth is 105%. Next, `Cc1ccc(-c2nc(Nc3ccc(C)c(S(N)(=O)=O)c3)c3ccccc3n2)cc1`: 87.5%. In the case of `CN(C(=O)c1ccc(C(F)(F)F)cc1C(F)(F)F)c1sc2c(c1C#N)CCC(=O)C2` it was 97.6%; in that of `CCOC(=O)CNC(=O)CN(Cc1ccccc1)C(=O)[C@@]1(C)CCC[C@]2(C)[C@H]3CC4C(C(C)C)=C[C@]3(CC[C@H]21)[C@@H]1C(=O)CCC(=O)[C@H]41`, 18.2%. Next, `O=C(CSc1ccc(-c2ccc(Cl)cc2)nn1)Nc1ccc(Cl)c(C(F)(F)F)c1`: 70.9%; `O=C(CSc1nnc(-c2c[nH]c3ccccc23)n1-c1ccccc1)Nc1ccc(C(=O)/C=C/c2cccc([N+](=O)[O-])c2)cc1`: 82.9%. Turning to `CCOC(=O)C1=C(N)N(c2ccccc2)C2=C(C(=O)CC(C)(C)C2)C1c1ccccc1OC` (stereo not given), the growth is 96.9%. `Cc1ccc2nc(-c3ccc(-c4nnc(SCC(=O)Nc5ccc(Br)cc5)o4)cc3)[nH]c2c1`: the growth is 91.2%. In the case of `CCOc1ccc(/C=N/NC(=O)Cn2nc(Cc3ccccc3)c3onc(C)c3c2=O)cc1` it was 38.5%; in that of `COc1cc2c3c(n(CCCn4ccnc4)c(=O)c2cc1OC)-c1nc2c(cc1C3=O)OCO2`, 56%. Next, `O=c1[nH]c2ccccc2cc1CSc1ccc(Nc2nccc(-c3ccc(C(F)(F)F)cc3)n2)cc1`: 35.7%; `Cc1ccc(C(C)C)cc1NC(=O)c1ccccc1N(C)C`: 88.6%; `Nc1cccnc1/C=N/NC(=S)NCCNC(=O)c1ccc(-n2nc(-c3ccccc3O)nc2-c2ccccc2O)cc1`: 12.5%. Next, `CC(=O)Nc1ccc(-c2cn(-c3cccc(C(=O)Nc4ccc(F)c(C(F)(F)F)c4)c3)nn2)cn1`: 43.2%; `O=c1cc(-c2ccccc2)oc2cc(OCCCCNCc3ccccc3)cc(O)c12`: 63.8%. Turning to `COc1ccc(-c2c(N)c(=O)n(C)c3ccccc23)cc1`, the growth is 46.5%. As to `COc1ccsc1/C=N/NC(=O)c1[nH]c2ccc(Br)cc2c1-c1ccccc1`, the growth is 22.6%.

Regarding `CCCCCc1ccc(S(=O)(=O)N(C(C)=O)c2cc(-c3csc(N(C)C(C)=O)n3)ccc2N2CCN(C)CC2)cc1`, the growth was 68.2%. Next, `CN1CCN(c2ccc(Nc3nc(NCCCNC(=O)c4ccccc4)c4sccc4n3)cc2)CC1`: 94.9%. Next, `CC(=O)OC[C@@]1(C)C2CC[C@]3(C)C(CC=C4C5CC(C)(C)CC[C@]5(C(=O)Nc5ccccc5)CC[C@]43C)[C@@]2(C)C[C@@H](OC(C)=O)[C@@H]1OC(C)=O` (stereo not given in full): 45.1%; `COc1cccc2nc(Nc3ccc(F)c(NC(=O)c4ccc(CN5CCN(C)CC5)c(C(F)(F)F)c4)c3)ccc12`: 29.3%. In the case of `CCCn1c(O)c(N=Nc2nc(-c3cc4ccccc4oc3=O)cs2)c2cc(Br)ccc21` it was 106%; in that of `O=C(c1ccc(O)cc1)C1[C@H](c2ccccc2Br)[C@@H](c2ccccc2)NC12C(=O)Nc1ccc(Br)cc12` (stereo not given in full), 18.4%. Take `CN1C(=O)/C(=C/c2ccc3ncsc3c2)NC1=NC12CC3CC(CC(O)(C3)C1)C2`: the growth was 8.51% (active). In the case of `O=C1Nc2ccc(Cl)cc2/C1=C/c1ccc(OCc2ccc(Br)cc2F)cc1` it was 39.2%. `COc1ccc(-c2cc(C(=O)N=Nc3c(O)[nH]c4ccc(Br)cc34)c3ccccc3n2)cc1`: the growth was 12.3%. In the case of `C=C[C@@]12CN3CC[C@]1(O)[C@@](C(=O)OC)(CO2)c1[nH]c2ccccc2c1C3` it was 95.2%; in that of `O=C1Nc2cc(-c3ccc(NC(=O)c4cccs4)cc3)ccc2/C1=C/c1ccc[nH]1`, 97.8%.

As to `NC(=Nc1ccc(OCCCCCCCCn2ccnn2)cc1)c1ccccc1`, the growth is 28.9%. Next, `Nc1nc(Nc2ccc(Cl)cc2)nn1Cc1cccc(Br)c1`: 13%. Next, `COc1ccc(-c2cc(-c3cc(C(=O)c4ccccc4)n4ccc(C)cc34)nc(N)c2C#N)cc1`: 79.1%; `Cc1nc(Nc2nc(C)c3ccc(OCCN4CCOCC4)cc3n2)[nH]c(=O)c1C`: -14% (active). In the case of `COc1cc(C2CC(c3ccccc3)=Nc3c(N)nc(N)nc3N2)ccc1Oc1nc(Nc2ccc(F)cc2)nc(N(C)C)n1` (stereo not given) it was 50.8%.

`COc1cccc(COc2ccc(/C=C3\Oc4cc(O)ccc4C3=O)cc2)c1`: the growth was 53.7%. Regarding `Cc1ccc(-c2cc(C(=O)N=Nc3c(O)[nH]c4ccccc34)c3ccccc3n2)cc1`, the growth is 60.1%.

`CC(=O)C1=C(C)NC(SCC(=O)Nc2ccc(S(=O)(=O)Nc3cc(C)on3)cc2)=NC1c1ccccc1` (stereo not given): the growth was 114%. For the compound `Nc1n[nH]c2cccc(C#Cc3cccc(NC(=O)Nc4cc(C(F)(F)F)cc(C(F)(F)F)c4)c3)c12`, the growth is -66% (active). Consider `O=C1NC(=NC23CC4CC(CC(C4)C2)C3)N/C1=C\c1ccc2ncsc2c1`, for which the growth is 4.69% (active).

As to `COc1ccc(NC(=O)Nc2ccc(OCC(=O)N=Nc3c(O)[nH]c4ccc([N+](=O)[O-])cc34)cc2)cc1`, the growth was 92.6%. As to `COc1ccc(/C=C/C(=O)c2ccc(S(=O)(=O)NCCNc3nc(Nc4ccc(F)cc4)nc(N(C)C)n3)cc2)cc1`, the growth is 43.6%.
